Reference: PubChem BioAssay AID540256 (National Center for Advancing Translational Sciences (NCATS), 2011)
The whole screen tested about 300,000 compounds, of which about 3,700 (1.2%) were called active. Not shown: some 20% with an inconclusive outcome. The sample holds actives, similar compounds and a random draw of the others, so the mix is not that of the screen. Calls follow the shape of the full dose curve; tested in HEK293 cells.

Test: qHTS for Inhibitors of binding or entry into cells for Lassa Virus; also: nearly all actives have a fitted effect of over 50% in size
Conditions: Lassa virus pseudotype entry inhibition, cell reporter; series mostly up to 37.9 µM; activity change, negative = inhibition: at the top concentration
% is scaled to controls: 0 for no effect and ±100 for the full control effect; potency is read from the fitted curve at half-maximal effect.

Structure (SMILES)	activity change, negative = inhibition	Potency
O=C(NCCS(=O)(=O)N1CCN(c2ccc(F)cc2)CC1)c1ccc2c(c1)OCO2	-11.9% (inactive)	
CCCC(=O)Nc1ccc(C(=O)N/N=C/c2ccc[nH]2)cc1		10 µM (active)
CN(C)C(CNC(=O)c1cc2ccccc2o1)c1ccccc1 (stereo unspecified)	1.37% (inactive)	
Cc1cc(C)cc(NC(=O)NC2CCCCCCC2)c1	-5.73% [at 46.1 µM] (inactive)	
COc1ccc(CCNC(=S)N2CCN(S(=O)(=O)c3ccc(Cl)cc3)CC2)cc1	0.0467% (inactive)	
CCCCOc1ccc(-c2nnc(-c3ccco3)o2)cc1	-15.9% (inactive)	
CCc1ccc(NS(=O)(=O)c2ccc3[nH]cc(C(=O)NCCc4cccc(C)c4)c(=O)c3c2)cc1	11.7% [at 46.1 µM] (inactive)	
Cc1c(NC(=S)NCc2ccc(F)cc2)cccc1[N+](=O)[O-]	-4.19% (inactive)	
CN1CCOC1c1ccc(C2OCCN2C)cc1 (stereo unspecified)	0.075% (inactive)	
CSc1ncc(Sc2ccccc2)c(C(=O)O)n1	-7.12% (inactive)	
CCNC(=S)N1CCN(S(=O)(=O)c2ccc(Cl)s2)CC1	-8.37% (inactive)	
O=c1c2c(nc3cc(-c4cccc(Cl)c4)[nH]n13)CCCC2		4.47 µM (active)
O=C(CN1CCN(C/C=C/c2ccccc2)CC1)Nc1ccc(F)cc1F	14.6% (inactive)	
Cn1c(N)c(C(=O)COC(=O)c2cccc(S(=O)(=O)N3CCOCC3)c2)c(=O)n(C)c1=O	-0.757% (inactive)	
CCOC(=O)Nc1ccc(NC(=O)OCC)cc1	-15.4% (inactive)	
Cc1nc(C)c(C(=O)N(c2ccc(C)c(C)c2)C(C(=O)NCc2ccco2)c2ccccc2)s1 (stereo unspecified)		4.61 µM (active)
O=C(Nc1ccc(Cl)c(Cl)c1)c1ccccc1NC(=O)C1CC=CCC1C(=O)O (stereo unspecified)	16.9% [at 46.1 µM] (inactive)	
COc1ccc(-c2nc3sc(CCNC(=O)C(C)(C)C)c(C)n3n2)cc1	1.48% [at 46.1 µM] (inactive)	
O=C(Nc1ccc2c(c1)OCCO2)c1ccc(Cl)c(S(=O)(=O)N2CCCCC2)c1		20.6 µM (active)
CCOC(=O)c1ccc(NC(=O)c2ccc(NC(=O)C3CCCO3)cc2)cc1 (stereo unspecified)	-16.3% [at 46.1 µM] (inactive)	
CCc1ccc2nc(N(CCCN(C)C)C(=O)c3ccc4c(c3)OCCO4)sc2c1	1.68% [at 46.1 µM] (inactive)	
O=C(COc1ccc2oc3c(c2c1)CCCC3)Nc1ccccn1	-23.4% (inactive)	

Structure (SMILES)	activity change, negative = inhibition	Potency
CCOc1cc(N2CCOCC2)c(OCC)cc1NC(=O)COc1cccc(Cl)c1	-6.69% (inactive)	
Cc1ccccc1NC(=O)c1cc(S(=O)(=O)N2CCOCC2)cs1	11.5% (inactive)	
O=C(Cc1c(Cl)cccc1Cl)NC1CC1	16.2% [at 46.1 µM] (inactive)	
O=C(NN=CC=Cc1ccccc1)C(O)C(O)C(=O)NN=CC=Cc1ccccc1 (stereo unspecified)	-0.517% (inactive)	
CCOC(=O)c1c(-c2cccc(C)c2)csc1NC(=O)c1c(-c2ccccc2)noc1C		0.562 µM (active)
Cc1ccc2nc(NC(=O)C3CSC4(C)CCC(=O)N34)sc2c1 (stereo unspecified)	16.4% (inactive)	
Cc1ccc(CSCC(=O)N(C)CC(=O)Nc2cccc(F)c2)cc1	9.25% (inactive)	
CC(CCc1ccccc1)NC(=O)COC(=O)c1ccc(F)cc1 (stereo unspecified)	2.34% [at 46.1 µM] (inactive)	
CC(C)c1nc2sc3c(c2c(=O)n1N)CC(C)(C)OC3	4.95% [at 46.1 µM] (inactive)	
COc1ccc(CCN2C(=O)c3[nH]nc(-c4ccccc4O)c3C2c2ccc(C)cc2)cc1OC (stereo unspecified)		10 µM (active)
CN(CC(=O)Nc1cccc(F)c1)C(=O)C1CC(=O)N(CCc2ccccc2)C1 (stereo unspecified)	13.9% (inactive)	
CC(=O)COc1ccc2c(-c3ccccc3)cc(=O)oc2c1	15.8% (inactive)	
Cc1cccc(C(=O)NNC(=O)CSc2nnc(C(C)C)n2C)c1	8.98% (inactive)	
N#Cc1ccccc1S(=O)(=O)N1CCN(C(=O)c2cc(-c3ccccc3)nn2-c2ccccc2)CC1	-31.9% (inactive)	
CCN(CC)S(=O)(=O)c1ccc(N(C)CCc2ccc(OC)c(OC)c2)nc1	-22.4% (inactive)	
C/C(CC(=O)Nc1cccc(F)c1)=N\NC(=O)C(=O)NC1CCCCC1	3.34% (inactive)	
O=C(Nc1nc2ccc([N+](=O)[O-])cc2s1)c1ccc(S(=O)(=O)N2CCCc3ccccc32)cc1		12.6 µM (active)
COc1ccccc1C(=O)Nc1ccc(Nc2ccccc2)cc1	8.44% (inactive)	
Cc1cccc(NC(=S)NCc2ccc3[nH]c4c(c3c2)CCCC4)c1		20.6 µM (active)
CCN(CC)c1ccc(/C=N/Nc2nc(C)cc(=O)[nH]2)cc1	-18.2% (inactive)	
Cc1ccccc1-n1c(SCC(=O)NCc2cccs2)nnc1-c1ccncc1	13.7% (inactive)	
O=C(Nc1ccn(Cc2ccccc2)n1)c1n[nH]c([N+](=O)[O-])c1Cl		7.31 µM (active)

Structure (SMILES)	activity change, negative = inhibition	Potency
c1c2c(cc3sc(N4CCCCC4)nc13)OCCO2		1.58 µM (active)
COCCN(CCOC)C(=S)Nc1ccccc1Cl	-7.1% (inactive)	
CCC1(C)Cc2c(sc3[nH]c(=S)n(Cc4ccccc4)c(=O)c23)CO1 (stereo unspecified)		5.62 µM (active)
COc1cccc(C=CC(=O)C=CC=Cc2ccccc2)c1	8.13% [at 46.1 µM] (inactive)	
Cc1cccc(C(=O)Nc2ccc(C(=O)N/N=C/c3cccc(C)n3)cc2)c1	-11.5% [at 46.1 µM] (inactive)	
CC(C)CC1(C)NC(=O)N(CC(=O)Nc2ccc3c(c2)OCCO3)C1=O (stereo unspecified)	-6.74% (inactive)	
Cn1nnc2cc(C(=O)NCCC3=CCCCC3)ccc21		8.91 µM (active)
COc1ccc(NC(=O)/C(C#N)=C\c2cc(OC)c(OCc3ccc(C(=O)O)cc3)cc2Br)cc1	12.9% (inactive)	
CCOc1ccc(N/C=C/C(=O)c2ccccc2)cc1		7.08 µM (active)
COc1ccc2c(CNCCc3ccccc3C)c(C(=O)O)n(Cc3ccccc3C)c2c1	-8.31% [at 46.1 µM] (inactive)	
OCc1ccc(-c2ccccc2)c(-c2ccccc2)c1	27.3% [at 46.1 µM] (inactive)	
O=C1c2ccccc2C2=Nc3ccccc3SC(c3ccccc3F)C12 (stereo unspecified)		20.6 µM (active)
N#CCc1c[nH]c2ccc([N+](=O)[O-])cc12	17.9% [at 46.1 µM] (inactive)	
Cc1ccc2c(=O)cc(C(=O)Nc3sc4c(c3C(=O)NCc3cccnc3)CCCC4)oc2c1	-15.3% [at 46.1 µM] (inactive)	
Cc1ccc(OCc2cc(C(=O)N(C)CCn3ccnc3C)no2)cc1C	-3.12% (inactive)	
CC(=O)c1cccc(OCC(=O)OCC(=O)Nc2cc(S(=O)(=O)N3CCCCC3)ccc2C)c1	-1.54% (inactive)	
O=C(COc1ccccc1Cl)Nc1ccc2nc(SCC(=O)N3CCCC3)sc2c1	-3.61% [at 46.1 µM] (inactive)	
COc1ccc(/C=C2/SC(=O)N(CCCCCC(=O)Nc3ccccc3C(=O)O)C2=S)cc1		11.2 µM (active)
O=C(Nc1c[nH]c(=O)[nH]c1=O)OCc1ccccc1	25% [at 46.1 µM] (inactive)	
CSCCC(NC(=O)COc1ccccc1)C(=O)OCc1ccc(Cl)cc1 (stereo unspecified)	3.24% (inactive)	
CC(=O)Nc1ccc(C(=O)/C=C/c2ccc[nH]2)cc1	-3.48% (inactive)	
COc1ccccc1C(=O)NC(CCSC)C(=O)N1CCN(C/C=C/c2ccccc2)CC1 (stereo unspecified)	-28.6% (inactive)	

Structure (SMILES)	activity change, negative = inhibition	Potency
COc1cc(NC(=O)CSc2ccc(-c3cccnc3)nn2)cc(OC)c1	2.53% (inactive)	
CCOc1ccc(C(=O)NCC(=O)N2CCCCCCC2)cc1OCC	-15.1% (inactive)	
O=C(Nc1ccc(NC(=O)c2cccs2)cn1)c1ccco1		3.98 µM (active)
COCC(C)n1c(SCc2ccc(C(=O)OC)o2)nc2ccccc2c1=O (stereo unspecified)		10.3 µM (active)
CC(=O)Nc1ccc(NC(=O)CS(=O)(=O)c2cn(CC(=O)N3CCCCC3)c3ccccc23)cc1	-4.11% (inactive)	
CC1CCC2CCCCC2N1C(=O)c1cc([N+](=O)[O-])cc([N+](=O)[O-])c1 (stereo unspecified)	-2.98% (inactive)	
O=C(CC1SC(=Nc2ccccc2F)N(CCN2CCOCC2)C1=O)Nc1ccc(F)cc1F (stereo unspecified)		11.2 µM (active)
CC(C)CC(=O)c1c[nH]c(C(=O)NCc2ccccc2)c1		7.94 µM (active)
O=C(CN(Cc1ccccc1)C(=O)CCC(=O)Nc1ccccn1)NCCc1ccccc1	-18.6% (inactive)	
Cc1cc(C(=O)N/N=C/c2ccccn2)c2ccccc2n1	-2.77% [at 46.1 µM] (inactive)	
Cc1c(C)c(C)c(S(=O)(=O)N2CCC3(CC2)OCCO3)c(C)c1C	-5.33% (inactive)	
COc1ccc(C(=O)Nc2ccccc2C(=O)NCc2ccco2)cc1	-0.689% [at 46.1 µM] (inactive)	
c1ccc2c(c1)C(=NC1CCCCC1)NC2=NC1CCCCC1		13 µM (active)
CC(=O)OC1C2(CC3N4C(=O)C5(CO)SSC4(CC31O)C(=O)N5C)OC(C)C(C)(C)C2=O (stereo unspecified)		1.58 µM (active)
CCOc1ccc(S(=O)(=O)Nc2ccc(OC)nc2)cc1	-16% [at 46.1 µM] (inactive)	
O=C(CN1CCC(NC(=O)Nc2ccccc2)CC1)Nc1cccc([N+](=O)[O-])c1	9.38% (inactive)	
COC(=O)c1ccc(CSc2ccccc2C)o1	18.4% (inactive)	
Cc1cc(Br)ccc1NC(=O)c1cnc(N2CCN(c3ccccn3)CC2)c2ccccc12		16.4 µM (active)
O=C(Nc1cccc([N+](=O)[O-])c1)c1ccc2c(c1)OCO2	-0.181% (inactive)	
Cc1sc2ncnc(N3CCC(C(=O)NNC(=O)c4ccc(F)cc4)CC3)c2c1C	-25.3% (inactive)	
CCOc1cc(N2CCOCC2)c(OCC)cc1NC(=O)COc1cccc2cccnc12		6.31 µM (active)
Cc1ccc(CSCC(=O)N(C)CC(=O)Nc2ccc(C)cc2)cc1	-9.1% (inactive)	

Structure (SMILES)	activity change, negative = inhibition	Potency
Cc1cc(C)c2nc(SCCC#N)nc(C)c2c1	9.06% (inactive)	
COc1ccccc1C(=O)c1ccccc1C(=O)c1ccccc1	-0.819% [at 46.1 µM] (inactive)	
O=c1[nH]c(NCCO)nnc1Cc1ccc(Cl)cc1	4.68% (inactive)	
COc1ccccc1N(C)S(=O)(=O)c1ccc(Cl)c(C(=O)Nc2ccncc2)c1	-8.77% (inactive)	
Cc1[nH]c2ccccc2c1C(=O)C(C)Sc1nnc(C2CC2)o1 (stereo unspecified)	-4.65% (inactive)	
CN(C)CCNC(=O)c1[nH]nc2c1CCc1ccccc1-2	24.1% (inactive)	
CCCCn1c(N)c(N(CCOC)C(=O)c2cccc(OCc3ccccc3)c2)c(=O)[nH]c1=O	1.78% (inactive)	
O=C(CCc1ccccc1Cl)Nc1ccc(S(=O)(=O)Nc2nccs2)cc1	-5.82% (inactive)	
COC(=O)c1cnc(N2CCN(c3ccccc3OC)CC2)c2ccccc12	-11.8% [at 46.1 µM] (inactive)	
O=C(CSc1nncs1)NC1CCCc2ccccc21 (stereo unspecified)	14% [at 46.1 µM] (inactive)	
COCOCCn1cc(CN2CCS(=O)(=O)N(Cc3ccc(-c4cccc(N(C)C)c4)cc3)C(CC(C)C)C2=O)nn1 (stereo unspecified)	6.61% [at 46.1 µM] (inactive)	
CCNC(=O)CCc1nc(-c2ccc(C)cc2)no1	24.1% (inactive)	
CN(CC(=O)NCC(c1ccccc1)N1CCCC1)S(=O)(=O)c1ccc(Cl)cc1 (stereo unspecified)	-1.71% (inactive)	
Cc1cc(C)c(NC(=O)CN2C(=O)c3cccnc3Oc3ccc(Cl)cc32)c(C)c1	20.7% [at 46.1 µM] (inactive)	
COc1ccc(/C=C2/CCCc3ccccc3C2=O)cc1	-3.13% (inactive)	
Cc1ccc(NC(=O)C(C)OC(=O)C2CC3CCCC(C2)C3=O)cc1S(=O)(=O)N1CCOCC1 (stereo unspecified)	-0.229% (inactive)	
CCOc1ccc(N(Cc2ccccc2)C(=O)c2nc(SCC)ncc2Cl)cc1	-1.9% [at 46.1 µM] (inactive)	
COc1ccc(OCCNC(=O)c2cc(C3CC3)nc3c2cnn3C(C)C)cc1	-1.23% (inactive)	
